Sampled rows, rich in hits. Any-hit rate of the full collection: about 3.4%.
proKLK7 act: proKLK7 zymogen activators, primary screen, biochemical, fluorescence intensity; Kallikrein-7 (Homo sapiens), P49862; purified proKLK7, EDANS-DABCYL substrate fluorescence; 100% is mature enzyme control, 0% vehicle; activation, % at 7 µM; 370,000 tested, 0.9% active;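 active = activation above the mean of all tested compounds plus 3 SD, computed per campaign excluding outliers beyond control limits, cut at about 13% in these data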
ADAM17 inh: ADAM17 inhibitors, primary screen, biochemical, QFRET; Disintegrin and metalloproteinase domain-containing protein 17 (Homo sapiens), P78536; 370,000 tested, 0.83% active; inhibition, % at 6.95 µM; recombinant ADAM17, EDANS/DABCYL FRET peptide cleavage; AID 720648, 2013;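 active = inhibition above the mean of compounds lying between control limits plus 3 SD, set per campaign, cut at about 8.5% in these data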
Target sequence (P78536 215-824 limits assumed): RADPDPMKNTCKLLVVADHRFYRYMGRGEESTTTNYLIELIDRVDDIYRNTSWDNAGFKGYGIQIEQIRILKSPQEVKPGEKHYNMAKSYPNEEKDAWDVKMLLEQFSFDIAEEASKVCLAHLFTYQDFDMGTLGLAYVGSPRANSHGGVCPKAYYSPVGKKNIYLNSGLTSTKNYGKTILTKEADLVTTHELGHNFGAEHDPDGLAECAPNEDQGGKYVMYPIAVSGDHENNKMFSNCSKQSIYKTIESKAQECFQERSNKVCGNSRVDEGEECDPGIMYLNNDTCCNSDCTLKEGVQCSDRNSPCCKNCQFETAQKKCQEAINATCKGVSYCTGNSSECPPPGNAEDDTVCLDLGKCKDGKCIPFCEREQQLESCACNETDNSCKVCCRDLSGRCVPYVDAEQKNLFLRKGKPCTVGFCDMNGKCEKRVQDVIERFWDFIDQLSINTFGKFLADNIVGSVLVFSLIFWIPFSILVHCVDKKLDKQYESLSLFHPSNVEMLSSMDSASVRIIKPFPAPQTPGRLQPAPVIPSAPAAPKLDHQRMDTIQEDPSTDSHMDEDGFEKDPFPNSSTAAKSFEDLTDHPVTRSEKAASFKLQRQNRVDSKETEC
ADAM10 inh: human ADAM10 inhibitors, primary screen, biochemical, QFRET, HTS; inhibition, % at 7 µM; 370,000 tested, 0.62% active; Disintegrin and metalloproteinase domain-containing protein 10 (Homo sapiens), O14672; AID 720582, 2013; recombinant ADAM10, EDANS/DABCYL FRET peptide cleavage, 3 h;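 active = inhibition above a per-campaign cutoff equal to the mean of compounds falling between control-based bounds plus 3 SD, cut at about 20% in these data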
CendR NRP1 mod: modulators of CendR peptide binding to NRP-1, primary screen, biochemical, fluorescence polarization, uHTS. FAM-RPARPAR peptide binding to NRP-1. inhibition, % at 25 µM. 360,000 tested, 0.85% active. AID 602438, 2012;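 active = inhibition or corrected inhibition above about 18%, plus a signal ratio from 0.5 to 1.5, limit read from the data, passing the limit was not always enough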
sPLA2-III inh: human group III sPLA2 inhibitors, primary screen, biochemical, QFRET, BODIPY PC-A2 liposome substrate | QFRET BODIPY PC-A2 liposome hydrolysis, fluorescence | inhibition, % at 12.2 µM | 370,000 tested, 0.56% active;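 active = inhibition above mean plus 3 SD of compounds lying within the high and low control bounds, cut at about 19% in these data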
ADAM10 counter: ADAM10 inhibitors, counter-screen for ADAM17 exosite inhibitor project, biochemical, FRET, human ADAM10; shares compounds with ADAM17 inh; recombinant ADAM10, EDANS/DABCYL FRET peptide cleavage, 3 h; inhibition, % at 6.95 µM; 2,900 tested, 47% active;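 active = mean inhibition over the triplicate runs exceeds the activity threshold set in the earlier primary screen, cut at about 20% in these data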
ADAM17 confirm: ADAM17 inhibitors, hit retest, confirmation, biochemical, QFRET peptide cleavage; shares compounds with ADAM17 inh; recombinant ADAM17, EDANS/DABCYL QFRET peptide cleavage; inhibition, % at 6.95 µM; 2,900 tested, 65% active;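 active = mean inhibition across replicates above the hit cutoff set in the primary screen, cut at about 8.5% in these data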
Of the large screens only hits and unclear results are named; the others gave an inactive call (follow-up assays come after a bar, where shown).

O=C(NCc1n[nH]c(=S)n1-c1cccc(C(F)(F)F)c1)c1ccc(S(=O)(=O)N2CCCCC2)cc1	ADAM17 inh 13 | ADAM10 counter inactive | ADAM17 confirm inactive
Cc1ccc(-c2nc(SCC(=O)Nc3cc(S(=O)(=O)N4CCCCC4)ccc3Cl)n[nH]2)cc1	ADAM17 inh 14 | ADAM10 counter 32 | ADAM17 confirm 14
COC(=O)[C@]12C[C@H](CC(=O)NCCC(C)C)C(=O)N(Cc3cccc4ccccc34)C1=C[C@H](C(C)(C)C)O[C@@H]2C	none (no result: CendR NRP1 mod)
COC(=O)c1ccc2[nH]c(C3(O)CCCCC3)c(C)c2c1	ADAM17 inh 11 | ADAM10 counter inactive | ADAM17 confirm inactive
Cc1ccc(S(=O)(=O)Nc2cc(=O)[nH]c(SCc3ccc(Cl)cc3)n2)cc1	ADAM17 inh 12 | ADAM10 counter 20 | ADAM17 confirm 17
C(/C=C\c1ccco1)=NN1CCN(Cc2cccc3ccccc23)CC1	none (no result: CendR NRP1 mod)
COC(=O)[C@H](C(C)C)N(Cc1cn(CC2CCCCC2)nn1)S(=O)(=O)c1ccc(F)cc1Br	none (no result: CendR NRP1 mod)
CC(C)C[C@H]1CNC(=S)N1C[C@H]1CCCN1C[C@H](Cc1ccccc1)N1C[C@H](Cc2ccc(O)cc2)N(CCc2ccccc2)C1=S	ADAM17 inh 9.5 | ADAM10 counter inactive | ADAM17 confirm 9.5
Cc1c(CC(=O)O)c(=O)oc2c(C)c(OCc3ccc(F)cc3Cl)ccc12	none
COc1ccc(Nc2nc(C)c(-c3ccccc3)s2)cc1	ADAM17 inh 9.1 | ADAM10 counter inactive | ADAM17 confirm inactive
O=C(Oc1ccccc1-c1nnco1)c1ccc(Cl)cc1	ADAM17 inh 9.7 | ADAM10 counter inactive | ADAM17 confirm inactive
Cc1ccc(Nc2ncnc3sc(C)c(C)c23)cc1C	ADAM17 inh 9.1 | ADAM10 counter inactive | ADAM17 confirm inactive
COc1ccc(C(=O)CC(=O)Nc2ccc([N+](=O)[O-])cc2)cc1	ADAM17 inh 9.5 | ADAM10 counter 25 | ADAM17 confirm 12
Cc1cccc(OC(C)CCN2CCC(C(O)(c3ccccc3)c3ccccc3)CC2)c1 (centres undefined)	none (no result: CendR NRP1 mod)
CCOC(=O)CC[C@@H]1CC[C@]2(CCCN(C(=O)C(C)(C)C)C2)O1	none (no result: CendR NRP1 mod)
C[C@@H]1OC(c2ccccc2)N(C)[C@H]2C[C@H]3c4[nH]c5cccc(-c6ccccc6)c5c4CCN3C[C@@H]12 (some centres undefined)	none (no result: CendR NRP1 mod)
CC1=C(C(=O)Nc2ccc(F)cc2)C(c2ccncc2)C2=C(CCCC2=O)N1 (centres undefined)	none
CN(C)c1ccc(NC(=S)OC2CCC23CCC(c2ccccc2)CC3)cc1 (centres undefined)	none (no result: CendR NRP1 mod)
CCOC(=O)c1sc(SC)c2c1CCCC2=O	ADAM17 inh 9.3 | ADAM10 counter inactive | ADAM17 confirm inactive
Nc1nc(Nc2cccc(C(F)(F)F)c2)nc(C(F)(F)F)n1	ADAM17 inh 15 | ADAM10 counter 23 | ADAM17 confirm 16
COc1ccc(N2CCC(CNC(=O)Nc3ccccc3)C2)cc1 (centres undefined)	ADAM17 inh 14 | ADAM10 counter inactive | ADAM17 confirm inactive
CC(CN1CCCC1)OC(=O)c1ccc(Cl)cc1Cl (centres undefined)	none
CC(C)(C)NS(=O)(=O)c1ccc(CCC(=O)Nc2cc(Cl)ccc2Oc2ccccc2)cc1	ADAM17 inh 9.7 | ADAM10 counter 33 | ADAM17 confirm 19
CC(C)(C)c1ccc(-c2nnc(SCC(=O)Nc3ccc(S(=O)(=O)Nc4nccs4)cc3)n2Cc2ccco2)cc1	ADAM17 inh 9.6 (no result: CendR NRP1 mod) | ADAM10 counter 23 | ADAM17 confirm 13
COc1ccc(CNc2ccc([N+](=O)[O-])cn2)cc1	none
CCCCN1CN2Cc3ccc(C)cc3C2CS1(=O)=O (centres undefined)	none (no result: CendR NRP1 mod)
Cc1cccc(C)c1NC(=O)C1(C)CSCC(=O)N1CCc1ccc(O)cc1 (centres undefined)	ADAM17 inh 11 | ADAM10 counter inactive | ADAM17 confirm inactive
COc1ccc(NC(=O)CN2CCCC2c2cccs2)cc1S(=O)(=O)N1CCCCC1 (centres undefined)	ADAM17 inh 9.5 | ADAM10 counter inactive | ADAM17 confirm inactive
CC1=CC2=NC(=O)/C(=C\c3cccn3CCOc3cccc(C)c3)C(=N)N2O1	ADAM17 inh 8.7 | ADAM10 counter inactive | ADAM17 confirm inactive
COc1c(S(=O)(=O)N2CCN(c3ccc(F)cc3)CC2)ccc(Cl)c1Cl	ADAM17 inh 9.7 | ADAM10 counter 22 | ADAM17 confirm 14
COc1ccc(CCC(=O)NNC(=O)c2cc(Cl)ccc2OC)cc1	ADAM17 inh 8.8 | ADAM10 counter inactive | ADAM17 confirm inactive
CCOC(=O)c1cc(-c2ccccc2)nc2nc(N3CCCCC3)sc12	none
CCC[C@H]1[C@@H](NC(=O)c2ccc(OC)cc2)CC[C@@]23CCCN2C(=O)CCC[C@@H]13	none (no result: proKLK7 act, CendR NRP1 mod)
CC1(C(=O)NS(=O)(=O)Cc2ccccc2)CCN1C(=O)C1(c2ccc(Cl)cc2)CC1 (centres undefined)	ADAM17 inh 9.6 | ADAM10 counter inactive | ADAM17 confirm inactive
O=C(Nc1cccc(-c2csc(-c3ccccc3)n2)c1)c1cccs1	ADAM17 inh 9.8 | ADAM10 counter inactive | ADAM17 confirm 12
CCOC(=O)[C@@]12CN(C(=O)OC(C)(C)C)CC=C1N(Cc1ccc(OC)cc1)C(=O)[C@H]2CC(=O)N1CCN(C(=O)c2ccco2)CC1	none (no result: CendR NRP1 mod)
CC(C)NC(=O)[C@H](CSCc1ccccc1)N1Cc2ccccc2C1=O	none
CC(C)C[C@H](NC1(C(=O)NCCc2c[nH]c3ccccc23)CCC1)C(=O)NCCCc1ccccc1	ADAM17 inh 8.8 (no result: proKLK7 act, CendR NRP1 mod) | ADAM10 counter inactive | ADAM17 confirm inactive
CCOc1ccc(-n2c(SCC(=O)Nc3ccccc3-c3ccccc3)nnc2-c2ccccc2)cc1	ADAM17 inh 9.6 (no result: CendR NRP1 mod) | ADAM10 counter 38 | ADAM17 confirm 20
O=C(/C=C/c1ccc([N+](=O)[O-])cc1)c1ccco1	none
O=C(CN1CCN(C2CCCCC2)CC1)c1c[nH]c2ccccc12	none
COC(=O)[C@@]12CCCCN1[C@H](c1ccc(SC3CCCCC3)c(OC)c1)[C@@H]1C(=O)N(C)C(=O)[C@@H]12	ADAM17 inh 10 | ADAM10 counter 29 | ADAM17 confirm 17
